Hits are enriched below; roughly 3% of the tested compounds scored in any of these assays.
aSyn UTR inh: MLPCN primary screen, SNCA 5' untranslated region; alpha-synuclein 5'UTR reporter, inhibitor activity; inhibition, % (tested at 7.5 µM); 0.82% of 300,000 active; in the data active means inhibition above about 60%; inconclusive means no clear call, values can overlap the other calls;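 further: H4 neuroglioblastoma cells stably carrying SNCA 5'UTR luciferase fusion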
SKKanGAS inh: blocks kanamycin growth of S. pyogenes SKKanGAS strain; BacTiter-Glo, 6 h; inhibition, % at 7.5 µM; 1.3% of 300,000 active; AID 1662;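 active means mean replicate score, as percent of positive control median, at least 50; inconclusive means mean below 50 but one replicate at or above 50; inactive means mean and every replicate below 50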;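 further: strain carries kanamycin resistance gene driven by streptokinase promoter and grows in 40 µg/ml kanamycin; loss of luminescence reflects streptokinase promoter inhibition or plain growth inhibition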
KLF5 inh: suppresses KLF5 promoter-driven expression; AID 1700; DLD-1 KLF5 promoter-luciferase reporter, luminescence; 0.23% of 290,000 active; inhibition, % at 5 µM;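 active means inhibition above a per-plate limit of that plate's mean compound inhibition plus 3 SD, cut at about 60% in these data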;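 further: higher means less KLF5 promoter-driven luciferase light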
IEC-6 cytotox: kills IEC-6 intestinal cells in KLF5 counter-screen; inhibition, % at 5 µM; 0.78% of 290,000 active; IEC-6 cytotoxicity, luminescence viability; AID 1825; in the data active means inhibition above about 22%
CSC inhib: blocks cancer stem cells. cancer stem cell-like cells viability, luminescence. inhibition, % at 7.5 µM. 1.1% of 300,000 active; in the data active means inhibition above about 75%; inconclusive means no clear call, values can overlap the other calls; tested in HMLE shEcad cells
Of the large screens only hits and unclear results are named; the others gave an inactive call.

CS/C(Nc1cc(Cl)ccc1Cl)=C(/C#N)C(=O)c1ccco1	SKKanGAS inh 54
CCOC(=O)c1c(NC(NC(=O)C(C)C)C(Cl)(Cl)Cl)sc2c1CCC2 (centres undefined)	CSC inhib 101
CC(C)(C)C(=O)NC(=S)NNC(=O)c1sc2ccccc2c1Cl	aSyn UTR inh 89, SKKanGAS inh 100 (no result: CSC inhib)
COc1ccc(/C=C2\Sc3ccc(C(=O)NCCN4CCCCCC4)cc3N(C)C2=O)cc1	none
CN1CCN(c2ccccc2NC(=O)c2ccc(Br)o2)CC1	none
CCC/C(=C1/c2ccccc2C(=O)N1c1ccccc1)c1ccc2[nH]ccc2c1	CSC inhib 135 (no result: aSyn UTR inh, SKKanGAS inh, KLF5 inh, IEC-6 cytotox)
NC(=O)/C(=C/c1cccnc1)NC(=O)c1ccccc1	none
COc1ccccc1NS(=O)(=O)c1cc(NC(=S)NCC2CCCO2)ccc1C (centres undefined)	SKKanGAS inh 55.5
COc1ccc(/C=C2\SC(=O)N(CCC(=O)Nc3ccccc3)C2=O)cc1OC	aSyn UTR inh 82
CCOC(=O)C1=C(O)C(=O)N(Cc2cccnc2)C1c1ccc(OC)cc1 (centres undefined)	none
N#Cc1nc(-c2ccc(OCc3ccccc3)cc2)oc1NCCCn1ccnc1	CSC inhib 88
COc1ccc(C(=O)NNC(=S)NC(=O)c2cccc([N+](=O)[O-])c2)cc1	none (no result: KLF5 inh, IEC-6 cytotox)
COc1ccc(C2CC(c3ccc(Cl)cc3)Nc3nc(NC(=O)c4ccco4)nn32)cc1 (centres undefined)	none (no result: CSC inhib)
CCOc1ccc(C(=O)Oc2ccc(NC(C)=O)cc2)cc1	aSyn UTR inh 80
CC(C)(C)c1ccc(Oc2ccc(N)cn2)cc1	aSyn UTR inh 87
Cc1ccc(CNS(=O)(=O)c2ccc(-n3cnnn3)c(C)c2)cc1	none
CC1(C(=O)OCC(=O)Nc2nnc(-c3ccccc3)o2)CC1(Cl)Cl (centres undefined)	SKKanGAS inh 73 (no result: KLF5 inh, IEC-6 cytotox)
CN1CCc2c(sc(NC(=O)c3ccc(S(=O)(=O)N4CCc5ccccc54)cc3)c2C(N)=O)C1	CSC inhib 82
O=C(O)C[C@H](O)C[C@H](O)/C=C/c1c(C2CC2)nc2ccccc2c1-c1ccc(F)cc1	aSyn UTR inh 104 (no result: KLF5 inh, IEC-6 cytotox, CSC inhib)
CCc1nnc(NC(=O)/C=C/c2cccs2)s1	none
Cc1ccc(C2/C(=C(/O)c3cnn(-c4ccccc4)c3C)C(=O)C(=O)N2CCCN2CCOCC2)o1 (centres undefined)	none
CCOC(=O)C1CCN(C(=O)c2c(C)oc3c2C(=O)c2ccccc2C3=O)CC1	aSyn UTR inh 72
OCCC1CN(Cc2cccn2-c2cccnc2)CCN1C1CCCC1 (centres undefined)	none (no result: CSC inhib)
CCc1c(C)c(C#N)c2[nH]c3ccccc3n2c1=S	SKKanGAS inh 60
COc1ccc(C(=O)NCC(=O)OCC(=O)Nc2cc([N+](=O)[O-])ccc2F)cc1	none
COC(=O)c1ccc(CSc2n[nH]c(=S)s2)o1	SKKanGAS inh 62.8
O=C(Oc1c(CN2CCOCC2)cc(Cl)c2cccnc12)c1ccc(F)cc1	aSyn UTR inh 65
O=C1N/C(=C/c2ccc(N3CCOCC3)o2)C(=O)N1c1ccccc1	CSC inhib 80 (no result: aSyn UTR inh, SKKanGAS inh)
O=C(Nc1ccc(N2CCCC2)cc1)c1ccc(Br)o1	none
Cc1c(C=O)c(=O)n(-c2ccccc2)n1-c1ccccc1	none
COc1ccc(OC)c(-c2csc(N(CC3CCCO3)C(=O)C3CCCCC3)n2)c1 (centres undefined)	CSC inhib 78
CCOc1ccccc1C(=O)NC(C(=O)OCC(=O)Nc1nnc(-c2ccccc2)o1)C(C)C (centres undefined)	SKKanGAS inh 60
CCc1ccc(OCC(=O)c2c(O)c3ccccc3oc2=O)cc1	none
CC(C)(C)OC(=O)N1CCC(c2cc(=O)n3[nH]cc(C(=O)NC4CCCC4)c3n2)CC1	none
Clc1ccc(-c2cc3ccccc3nc2N2CCCC2)cc1	SKKanGAS inh 69
Cc1ccc(C(C)C)cc1NC(=O)Nc1ccc([N+](=O)[O-])cc1	SKKanGAS inh 88, CSC inhib 89
Cc1ccc(-n2nc(C)c3c(C)c(CCC(=O)Nc4ccc(CN5CCCC5)cc4)c(C)nc32)cc1	aSyn UTR inh 104, CSC inhib inconclusive
O=C(N/N=C/c1ccc2c(c1)OCO2)C(=O)Nc1cccc(Cl)c1	none (no result: CSC inhib)
COCc1cc(=O)[nH]c(Nc2nc3ccccc3o2)n1	SKKanGAS inh 53
c1ccc(-c2sc3ccccc3c2-c2ccc(OCCN3CCOCC3)cc2)cc1	CSC inhib 86 (no result: aSyn UTR inh, SKKanGAS inh, KLF5 inh, IEC-6 cytotox)
COC(=O)C[C@H]1c2cc(C(F)(F)F)ccc2S(=O)(=O)N1Cc1ccccc1OC	none (no result: KLF5 inh, IEC-6 cytotox)
Cc1cc(NC(=O)COC(=O)c2ccc(S(=O)(=O)N3CCCc4ccccc43)cc2)no1	KLF5 inh 63
Cc1cc2nc(/N=C(\N)NC(=O)C(C)C)nc(C)c2cc1C	SKKanGAS inh 53
COc1cc(/C=C(/C(=O)c2cccs2)c2nc3ccccc3[nH]2)cc(OC)c1O	CSC inhib 77
COc1ccc(C(=O)NC(=S)NNC(=O)c2ccccc2C)cc1	SKKanGAS inh 101 (no result: KLF5 inh, IEC-6 cytotox)
COc1ccc2nc(N=Nc3ccc(N(C)C)cc3)sc2c1	none (no result: aSyn UTR inh, SKKanGAS inh, CSC inhib)
CCOc1cc(/C=C2\C(=O)N(Cc3ccc(C)cc3)C(C)=C2C(=O)OC)ccc1O	none
Nn1c(SCc2nc3ccccn3c2Br)nnc1-c1cccnc1	none
Cc1cc(/C=c2\sc3nc4ccccc4n3c2=O)c(C)n1-c1ccc(C(=O)O)cc1	none (no result: CSC inhib)
O=C(N/N=C/c1cccs1)c1cncc(Br)c1	none
Cc1cc(Cl)ccc1NC(=O)CCC(=O)N/N=C/c1cc([N+](=O)[O-])ccc1O	none
COc1cccc(-c2nnc(NC(=O)c3ccc(S(=O)(=O)N4CCOCC4)cc3)o2)c1	SKKanGAS inh 88
COc1cc(OC)cc(C(=O)N[C@H](C(=O)Nc2cc(F)ccc2C)C(C)C)c1	none
COc1cccc(COC(=O)c2sc3nc4n(c(=O)c3c2C)CCC4)c1OC	SKKanGAS inh 93 (no result: KLF5 inh, IEC-6 cytotox)
N=C1S/C(=C\c2ccco2)C(=O)N1c1ccc2c(c1)OCO2	none
CCOC(=O)c1oc2ccc(Br)cc2c1COC(=O)C1=COCCO1	none (no result: KLF5 inh, IEC-6 cytotox)
CC(C)C(NC(=O)C(c1ccccc1)c1ccccc1)c1nc2ccccc2[nH]1 (centres undefined)	SKKanGAS inh 79
CCOP(=O)(OCC)C(NC(=O)c1cccs1)c1ccccc1 (centres undefined)	none
CN(C)c1ccc2nc3ccc(=[N+](C)C)cc-3sc2c1	CSC inhib 96 (no result: SKKanGAS inh)
COCCn1c(SCC(=O)NC2CC2)nc2ccccc21	none (no result: aSyn UTR inh, SKKanGAS inh, KLF5 inh, IEC-6 cytotox)
CCOC(=O)c1c(Nc2ccccc2)sc(/C=C2\C=Nc3ccccc32)c1O	none
O=C(Nc1nc2n(n1)C(c1ccc(Cl)cc1)CC(c1ccc(Cl)cc1)N2)c1ccco1 (centres undefined)	SKKanGAS inh 55
Cc1cc(C)n(-c2nc(SCC(=O)O)c3c4c(sc3n2)COC(C)(C)C4)n1	SKKanGAS inh 70
CN(C)CCn1cnc2c(c1=N)C(c1ccccc1)c1ccc3ccccc3c1O2 (centres undefined)	aSyn UTR inh 90
O=C1c2ccccc2-c2ncnc3cccc1c23	none (no result: aSyn UTR inh, SKKanGAS inh, CSC inhib)
COc1cccc(CNC(=O)CCC2CCCN(c3cc(C)nc(N4CCCC4)n3)C2)c1 (centres undefined)	none
CCN1/C(=C/C=C/c2sc3ccccc3[n+]2CC)Sc2ccccc21	SKKanGAS inh 89, CSC inhib 79 (no result: KLF5 inh, IEC-6 cytotox)
